These results are taken from PubChem BioAssay AID602143 (Vanderbilt Specialized Chemistry Center, 2011).

Unmarked numbers belong to inactive results. Active and inactive are the calls of the source. Cut-off read from the data, not from the text of the source: active = remaining activity below about 50%; inactive = the rest.

In the test the target is Phospholipase D2 (Homo sapiens) (UniProt O14939). Nature of the test: PLD2 inhibitors in cells, cell-based, HEK293, single concentration (AID 602143).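 Note: tested at 200 nM.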 The conditions noted are these: HEK293 cellular PLD2 activity, percent of control; hits give low values.
Chain of Phospholipase D2 (Homo sapiens) (O14939 whole entry, looked up): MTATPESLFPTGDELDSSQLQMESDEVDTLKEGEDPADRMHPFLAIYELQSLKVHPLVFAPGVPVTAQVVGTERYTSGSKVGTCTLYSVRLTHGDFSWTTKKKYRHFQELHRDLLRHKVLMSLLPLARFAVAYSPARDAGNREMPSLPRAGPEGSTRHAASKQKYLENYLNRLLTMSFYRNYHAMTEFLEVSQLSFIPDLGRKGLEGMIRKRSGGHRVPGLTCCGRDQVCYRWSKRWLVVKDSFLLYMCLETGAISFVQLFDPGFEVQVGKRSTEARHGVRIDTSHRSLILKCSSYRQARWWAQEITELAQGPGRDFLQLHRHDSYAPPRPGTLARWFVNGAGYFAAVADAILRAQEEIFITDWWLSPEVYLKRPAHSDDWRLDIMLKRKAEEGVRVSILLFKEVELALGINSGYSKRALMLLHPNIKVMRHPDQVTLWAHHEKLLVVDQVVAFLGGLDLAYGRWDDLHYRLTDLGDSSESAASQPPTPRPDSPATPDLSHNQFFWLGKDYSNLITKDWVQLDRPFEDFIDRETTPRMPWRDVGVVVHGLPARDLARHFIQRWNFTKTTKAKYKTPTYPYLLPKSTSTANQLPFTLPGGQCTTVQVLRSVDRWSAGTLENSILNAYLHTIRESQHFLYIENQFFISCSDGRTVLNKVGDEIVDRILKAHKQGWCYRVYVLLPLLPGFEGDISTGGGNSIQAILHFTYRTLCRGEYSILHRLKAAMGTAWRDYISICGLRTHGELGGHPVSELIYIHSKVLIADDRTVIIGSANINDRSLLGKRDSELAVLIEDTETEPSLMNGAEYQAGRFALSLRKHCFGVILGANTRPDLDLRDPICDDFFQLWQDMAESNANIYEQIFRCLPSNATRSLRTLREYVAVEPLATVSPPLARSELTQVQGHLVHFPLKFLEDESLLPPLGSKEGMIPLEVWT
Chain of Phospholipase D2 (Homo sapiens) (O14939 whole entry, looked up): as above
In general, remaining activity refers to the signal under treatment as a percentage of the control signal. As to `O=C(NCCN1CCC2(CC1)C(=O)NCN2c1ccc(F)cc1)c1cnc2ccccc2c1`, the remaining activity was 24% (active).

In the case of `O=C(NCCN1CCC2(CC1)C(=O)NCN2c1cccc(F)c1)c1cc2cc(F)ccc2[nH]1`, the remaining activity was 0.401% (active).

On to `O=C(NCCN1CCC2(CC1)C(=O)NCN2c1ccc(F)c(F)c1)c1ccc2ccccc2c1`, for which the remaining activity is 40.1% (active).

Take `C[C@@H](CN1CCC2(CC1)C(=O)NCN2c1ccccc1)NC(=O)c1ccc(F)c(F)c1`: the remaining activity was 54.7%.

In the case of `O=C(NCCN1CCC2(CC1)C(=O)NCN2c1cccc(F)c1)c1cc(C(F)(F)F)ccc1C(F)(F)F`, the remaining activity is 87.9%.

On to `O=C(NCCN1CCC2(CC1)C(=O)NCN2c1ccccc1)c1cnc2ccccc2c1`, for which the remaining activity is 56.6%.

For the compound `CCC(=O)N[C@@H](C)CN1CCC2(CC1)C(=O)NCN2c1ccccc1`, the remaining activity was 95.3%.

As to `O=C(NCCN1CCC2(CC1)C(=O)NCN2c1ccc(Cl)cc1)c1ccc(F)cc1`, the remaining activity is 58.4%.

Consider `Cc1ccc(C(=O)NCCN2CCC3(CC2)C(=O)NCN3c2ccccc2)c(O)c1`, for which the remaining activity was 85%.

Regarding `O=C(C#Cc1ccccc1)NCCN1CCC2(CC1)C(=O)NCN2c1ccccc1`, the remaining activity is 47.9% (active).

For `O=C(NCCCN1CCC2(CC1)C(=O)NCN2c1ccccc1)c1cnc2ccccc2c1`, the remaining activity is 96.4%.

As to `O=C(NCCN1CCC2(CC1)C(=O)NCN2c1cccc(Br)c1)c1ccc2ccccc2c1`, the remaining activity was 47.8% (active).

With `O=C(CCN1CCC2(CC1)C(=O)NCN2c1ccccc1)Nc1ccc(F)cc1`, the remaining activity was 119%.

As for `O=C(c1cccc(F)c1)N(CCN1CCC2(CC1)C(=O)NCN2c1cccc(F)c1)C(=O)c1cccc(F)c1`, the remaining activity is 71.6%.
